From PubChem
A549 tox = Nrf2 qHTS screen for inhibitors: counterscreen for cytotoxicity. A549 ARE-Fluc cells, CellTiter-Fluor viability, 18-24 h. Potency, µM (highest dose often 46 µM), for inactives: at the highest dose activity change, negative = cytotoxicity, actives largely listed as inhibitors. actives 0.16% (n = 390,000); further: potency means the concentration at half of the fitted maximal effect; on the % scale 0 is the no-effect control and ±100 the full control effect
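Cytotoxicity counterscreen: CellTiter-Fluor fluorescence was measured in A549 ARE_Fluc cells after 18-24 h of compound exposure in a concentration series. The subsequent BugLite luminescent read reports ARE-luciferase activity.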
mIDH1 inhibitor = qHTS for Inhibitors of mutant isocitrate dehydrogenase 1 (IDH1): qHTS; Isocitrate dehydrogenase [NADP] cytoplasmic (Homo sapiens), O75874; IDH1-R132H enzyme, NADPH consumption, diaphorase/resazurin fluorescence; Potency, µM (top dose mostly 76.6 µM), without a hit: at the top dose activity change, negative = inhibition, most hits filed as inhibitors; actives 0.093% (n = 390,000); further: potency means the concentration at half of the fitted maximal effect; on the % scale 0 is the no-effect control and ±100 the full control effect; nearly all actives have a fitted effect of over 65% in size
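IDH1-R132H (0.5 ug/mL dispensed) in pH 7.5 Tris buffer was preincubated 30 min with compound, then given a substrate mix of 0.016 mM NADPH and 2 mM alpha-KG for 80 min at room temperature; remaining NADPH was read by diaphorase/resazurin fluorescence.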
Nrf2 ARE act = qHTS of Nrf2 Activators; AREc32 ARE-luciferase reporter (MCF7-derived line), luminescence, 24 h; actives 0.31% (n = 410,000); Potency, µM (titrated, usually from 46.1 µM), for inactives: top-dose activation, usual class: activators; further: potency means the concentration at half of the fitted maximal effect; % of control where 0% means no effect; nearly all actives have a fitted effect of over 65% in size
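Steps: seed AREc32_Fluc cells (1000/well, 5% FBS OPTI-MEM); incubate overnight at 37 deg C; add 23 nL compound; incubate 24 hr; add Steady-Glo; hold 30 min RT; read luminescence.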
Giardia killer = Small Molecules that selectively kill Giardia lamblia: qHTS | Giardia lamblia trophozoite viability | activity change, % at 7.66 µM, hits read low | actives 0.15% (n = 340,000); in the data active means activity change below about -80%; inconclusive means between about -30% and that limit;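 further: parasites exposed to compound for two days anaerobically before the ATP read; on the % scale 0 is the no-effect control and ±100 the full control effect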
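Media and compound were dispensed first, then trophozoites at 100 cells/well; plates sat 48 hrs at 37 deg C without oxygen before ATP luminescence reagent was added and read after 15-30 min at room temperature.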
Apoferritin bind = qHTS Assay for Identification of Novel General Anesthetics. Potency, µM (highest dose often 77.5 µM), inactives show top-dose activity change, negative = displacement, usual class: inhibitors. actives 0.074% (n = 350,000). apoferritin/1-aminoanthracene competitive binding, fluorescence. AID 485281, 2010. Ferritin light chain (Equus caballus), P02791; further: potency means the concentration at half of the fitted maximal effect; on the % scale 0 is the no-effect control and ±100 the full control effect; nearly all actives have a fitted effect of over 20% in size
Target sequence (P02791 2-175 limits assumed): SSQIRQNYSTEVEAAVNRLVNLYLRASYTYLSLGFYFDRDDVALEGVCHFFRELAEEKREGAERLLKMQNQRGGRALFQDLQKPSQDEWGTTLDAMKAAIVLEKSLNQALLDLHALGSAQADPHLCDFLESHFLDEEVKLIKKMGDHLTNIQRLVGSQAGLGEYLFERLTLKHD
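Horse-spleen apoferritin (10 uM) was mixed with 50% saturated 1-aminoanthracene in PBS, exposed to compounds for 10 min at room temperature, and read for fluorescence (ex 380 nm, em 535 nm). Competitive displacement was fitted with a four-parameter Hill equation.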
Nrf2 inh = Nrf2 qHTS screen for inhibitors. AID 504444, 2011. A549 ARE-Fluc reporter, luciferase luminescence, 18-24 h. Potency, µM (titrated, usually from 46 µM), for inactives: at the highest dose activity change, negative = inhibition, hits mostly inhibitors. actives 2.1% (n = 360,000); further: potency means the concentration at half of the fitted maximal effect; on the % scale 0 is the no-effect control and ±100 the full control effect; nearly all actives have a fitted effect of over 60% in size
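Two sequential reads on A549 ARE_Fluc cells exposed to compound for 18-24 h: a CellTiter-Fluor fluorescence read for viability, then a luciferase luminescence read for Nrf2/ARE activity.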
Starred values were filed as active, the others as inactive; ? = inconclusive; · = not tested or not shown. Hits are enriched below; roughly 2.3% of the tested compounds scored in any of these assays. Unless noted, the call rests on the fitted dose curve; in most records, active means well fitted curve in the direction sought with a large enough effect; inconclusive means small, poorly fitted or top-dose-only effect, or another doubt; inactive means no such curve, though single readings can be large; an effect the other way counts as inactive or inconclusive.

SMILES	A549 tox	mIDH1 inhibitor	Nrf2 ARE act	Giardia killer	Apoferritin bind	Nrf2 inh
Cc1ccccc1C(=O)Nc1ccc(-c2nc3ccc(C(=O)c4ccccc4)cc3[nH]2)cc1	-10%	0%	3%	6	43%	21µM*
COc1ccc(NS(=O)(=O)c2ccc3oc(SCc4ccc(F)cc4)nc3c2)cc1	-5%	3%	4%	11	6%	18µM*
O=C(COC(=O)c1nc(Cl)c(Cl)c(Cl)c1Cl)c1ccc[nH]1	-6%	3%	22µM*	-4	·	20%
O=C(Nc1ccc(-c2nc3ccccc3o2)c(O)c1)c1cc(-n2cnnc2)ccc1Cl	·	8%	2%	-6	-16%	10µM*
O=C(CSc1ncc(-c2ccccc2)n1CC1CCCO1)N1CCCCC1 (configuration not stated)	0%	5%	-1%	-8	-7%	2%
Cc1[nH]c2ccccc2c1N=Nc1ccc(F)cc1	?	19%	?	1	?	26µM*
COc1cccc(C(=O)Nc2cccc(C(=O)NCC(C)C)c2)c1	-1%	3%	1%	10	-5%	14%
Cc1ccccc1S(=O)(=O)Cc1ccc(C(=O)NC2CC2)o1	?	3%	0%	-1	-3%	21µM*
CCC(=O)Nc1nc(-c2ccc3c(c2)CC(C)N3S(C)(=O)=O)cs1 (configuration not stated)	-10%	3%	4%	4	-13%	-30%
O=C(COC(=O)c1ccc2c(c1)S(=O)(=O)c1ccccc1C2=O)NC1CC1	5%	-5%	-1%	-19	-8%	-5%
C/C(=N\Nc1nc(C)cc(-c2ccccc2)n1)c1ccccc1	-7%	5%	3%	3	0%	-27%
COc1ccc(NC(=O)C2(C)CCCN(C(C)C)C2)cc1OC (configuration not stated)	·	·	-1%	·	·	·
O=C(c1cc(COc2cccc(C(F)(F)F)c2)on1)N1CCC(c2ccncc2)CC1	-12%	3%	2%	2	-9%	13µM*
O=C1NC(c2cccc(Br)c2)=N/C1=C\c1ccco1	-13%	0%	8.9µM*	-11	0%	?
COc1ccccc1NS(=O)(=O)c1ccc(C)c(C(=O)NC2CCN(Cc3ccccc3)CC2)c1	3%	20%	5%	?	·	?
C=CCN=c1scc(-c2ccc3c(c2)NC(=O)CO3)n1/N=C(\C)c1ccccn1	?	4%	8%	-12	-16%	16µM*
CCc1ccc(CNC(=O)c2c(C)oc3ncn(CC(C)C)c(=O)c23)cc1	12%	-6%	0%	·	3%	?
CN1C(=CC=C2C=C(I)C(=O)C(I)=C2)C(C)(C)c2ccccc21	?	46µM*	0%	-8	6%	?
COc1ccc2c(c1)c1nnc(SCCN3CCOCC3)nc1n2C	1%	·	·	10	·	6%
COc1ccc(-n2c(-c3ccc(Cl)cc3)c[n+]3c2CCc2ccccc2-3)cc1	-18%	-5%	6%	-6	-7%	?
COc1ccc(CNc2nc3ccccc3s2)cc1OC	-1%	-5%	3%	1	-12%	-24%
CCOC(=O)c1cnc2ccc(OCC)cc2c1NCc1ccccc1OC	12µM*	-10%	0%	-15	-5%	6.5µM*
Cc1nc2sccn2c1-c1csc(NCc2ccccc2)n1	-14%	-7%	7%	4	-5%	8.2µM*
CCOCCCNC(=O)c1cc(Sc2cccc(Cl)c2)nc2ccccc12	-2%	8%	4%	·	0%	·
N#Cc1nc(Nc2cccc(C(F)(F)F)c2)nc(NC2CCCC2)n1	-4%	·	·	·	·	-6%
